12 sequences from PMC5700166 can be followed below.

Holding throughout (assay): protein-binding microarray (PBM); PBM: ~300 nM protein, 6 mM HEPES pH 7.8, 80 mM KCl, 0.5 mM EDTA, 0.5 mM EGTA, 6% glycerol, 35 ng/ul poly-dIdC, 1% milk, 1 h, room temperature; Ap Aiptasia and Nv Nematostella (sea anemones) / Co Capsaspora / Aq Amphimedon (sponge) / Dm Drosophila / Hu human; RHD is the Rel homology domain; high values mean tight binding
What all share (conditions): dsDNA, one strand shown

One experiment concerns the target T1, GST-Ap-NF-kB RHD (Exaiptasia pallida (Aiptasia), UniProt A0A913YAJ5 2-422).
T1 sequence: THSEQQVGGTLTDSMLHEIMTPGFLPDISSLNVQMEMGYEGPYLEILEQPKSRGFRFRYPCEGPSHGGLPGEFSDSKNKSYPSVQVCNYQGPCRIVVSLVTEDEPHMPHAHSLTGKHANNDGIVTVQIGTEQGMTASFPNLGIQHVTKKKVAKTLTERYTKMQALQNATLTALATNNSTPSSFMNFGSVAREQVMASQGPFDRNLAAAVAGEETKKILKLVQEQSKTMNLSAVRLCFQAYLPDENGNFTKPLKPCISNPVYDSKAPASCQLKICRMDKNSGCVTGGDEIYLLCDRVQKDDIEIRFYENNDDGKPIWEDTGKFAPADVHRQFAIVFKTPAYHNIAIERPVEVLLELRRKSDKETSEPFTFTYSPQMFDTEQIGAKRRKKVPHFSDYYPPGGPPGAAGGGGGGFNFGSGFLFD

The target of experiment [1] is T2, GST-Nv-NF-kB (Cys allele) (Nematostella vectensis, UniProt E5G601 2-411).
T2 sequence: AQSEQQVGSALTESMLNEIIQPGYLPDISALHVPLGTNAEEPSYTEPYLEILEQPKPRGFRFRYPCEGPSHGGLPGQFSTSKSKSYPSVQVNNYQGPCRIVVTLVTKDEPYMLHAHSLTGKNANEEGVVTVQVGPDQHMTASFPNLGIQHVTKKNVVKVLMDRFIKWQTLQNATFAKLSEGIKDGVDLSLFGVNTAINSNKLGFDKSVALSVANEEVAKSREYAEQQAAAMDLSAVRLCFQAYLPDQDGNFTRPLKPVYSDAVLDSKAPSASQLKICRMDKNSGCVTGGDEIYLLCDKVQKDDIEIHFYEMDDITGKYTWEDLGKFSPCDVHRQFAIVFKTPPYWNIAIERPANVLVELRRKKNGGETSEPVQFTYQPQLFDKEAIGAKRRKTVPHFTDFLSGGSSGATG

Experiment [2] deals with T3, GST-Nv-NF-kB (Ser allele) (Nematostella vectensis, UniProt A7UNT2 2-411).
T3 sequence: T2 sequence with Q21R, C66S, S207N, E215Q, V217A, E225K, A268E, D399E

The next experiment addresses T4, GST-Co-NF-kB (Capsaspora owczarzaki, UniProt F1ARL5 200-546).
T4 sequence: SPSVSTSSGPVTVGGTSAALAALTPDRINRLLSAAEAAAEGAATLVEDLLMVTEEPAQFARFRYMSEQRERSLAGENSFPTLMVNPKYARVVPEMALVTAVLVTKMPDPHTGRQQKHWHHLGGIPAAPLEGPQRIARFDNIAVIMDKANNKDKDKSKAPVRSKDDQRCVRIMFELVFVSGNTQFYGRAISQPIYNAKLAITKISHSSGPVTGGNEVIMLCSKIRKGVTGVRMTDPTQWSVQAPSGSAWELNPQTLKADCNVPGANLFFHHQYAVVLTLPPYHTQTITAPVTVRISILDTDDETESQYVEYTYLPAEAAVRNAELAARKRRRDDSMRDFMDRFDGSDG

In a further experiment the target is T5, GST-Dm-Relish (Drosophila melanogaster, UniProt Q94527 99-473).
T5 sequence: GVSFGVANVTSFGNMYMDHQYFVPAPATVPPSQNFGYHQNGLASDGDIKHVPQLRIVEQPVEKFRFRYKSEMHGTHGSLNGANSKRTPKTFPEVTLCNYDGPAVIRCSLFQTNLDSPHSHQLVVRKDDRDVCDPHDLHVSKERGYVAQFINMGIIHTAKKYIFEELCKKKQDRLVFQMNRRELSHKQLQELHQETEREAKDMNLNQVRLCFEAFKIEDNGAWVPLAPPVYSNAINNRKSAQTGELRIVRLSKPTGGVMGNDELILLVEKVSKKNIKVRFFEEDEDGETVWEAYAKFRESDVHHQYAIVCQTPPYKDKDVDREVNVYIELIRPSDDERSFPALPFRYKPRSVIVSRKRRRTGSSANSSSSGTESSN

For a further experiment, the target named is T6, GST-Aq-NF-kB (Amphimedon queenslandica, UniProt A9Y5G7 2-389).
T6 sequence: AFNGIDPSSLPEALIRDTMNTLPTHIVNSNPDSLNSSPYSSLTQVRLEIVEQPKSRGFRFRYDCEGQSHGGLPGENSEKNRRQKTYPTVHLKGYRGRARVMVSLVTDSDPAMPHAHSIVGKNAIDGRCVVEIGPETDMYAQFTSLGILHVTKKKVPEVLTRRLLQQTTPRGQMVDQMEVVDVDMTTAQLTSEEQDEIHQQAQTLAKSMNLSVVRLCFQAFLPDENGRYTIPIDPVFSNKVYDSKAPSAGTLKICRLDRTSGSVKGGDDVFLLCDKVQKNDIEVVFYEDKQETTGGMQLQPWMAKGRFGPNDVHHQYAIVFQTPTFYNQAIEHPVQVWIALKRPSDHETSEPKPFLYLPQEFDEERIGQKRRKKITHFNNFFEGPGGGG

The next experiment has as its target GST-Hu-p50 (Homo sapiens, UniProt P19838 7-356).

Where a chain is given by its changes, count along the chain named.

GST-Hu-p50, sequence (P19838 7-356): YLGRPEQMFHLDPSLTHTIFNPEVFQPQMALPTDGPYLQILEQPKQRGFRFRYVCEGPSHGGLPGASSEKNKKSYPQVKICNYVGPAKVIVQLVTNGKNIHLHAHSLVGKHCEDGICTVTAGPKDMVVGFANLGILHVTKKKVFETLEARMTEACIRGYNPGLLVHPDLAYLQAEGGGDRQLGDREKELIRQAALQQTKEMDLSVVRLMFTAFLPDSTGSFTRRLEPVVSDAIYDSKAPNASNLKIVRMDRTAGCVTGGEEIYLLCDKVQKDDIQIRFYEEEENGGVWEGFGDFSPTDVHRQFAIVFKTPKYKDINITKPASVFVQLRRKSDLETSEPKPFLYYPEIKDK

Take “CCGATTAACATCAGACATCCCCCTGATGTTAATCGGGTCTTGATTCGCTTGACGCTGCTG”: the binding signal with GST-Ap-NF-kB RHD came to 5.54 z-score; in experiment [1], 5.65 z-score; in experiment [2], 5.36 z-score; with GST-Co-NF-kB, 3.71 z-score; with GST-Dm-Relish it was 5.06 z-score; with GST-Aq-NF-kB, 5.17 z-score. The same sequence came in with a binding signal in the experiment with GST-Hu-p50 of 4.88 z-score.

Consider “CCGATTAACATCAGGGGAACCCCTGATGTTAATCGGGTCTTGATTCGCTTGACGCTGCTG”, for which the binding signal with GST-Ap-NF-kB RHD was determined as 12.5 z-score; in experiment [1] it was 11.6 z-score; in experiment [2], 11.2 z-score; in the experiment with GST-Co-NF-kB, 6.69 z-score; in the experiment with GST-Dm-Relish, 10.5 z-score; with GST-Aq-NF-kB, 10.7 z-score. The sequence also registered a binding signal with GST-Hu-p50 of 7.08 z-score.

“CCGATTAACATCAGGGGGAGATATGATGTTAATCGGGTCTTGATTCGCTTGACGCTGCTG”: the binding signal in the experiment with GST-Ap-NF-kB RHD was 5.8 z-score; in experiment [1], 5.33 z-score; in experiment [2], 6.74 z-score; with GST-Co-NF-kB it was 8.37 z-score; in the experiment with GST-Dm-Relish it was 2.53 z-score; with GST-Aq-NF-kB, 4.8 z-score. For the same sequence, the binding signal with GST-Hu-p50 amounted to 5.93 z-score.

On to “CCGATTAACATCACCCGGGAAACTGATGTTAATCGGGTCTTGATTCGCTTGACGCTGCTG”, for which the binding signal in the experiment with GST-Ap-NF-kB RHD was 2.48 z-score; in experiment [1], 2.39 z-score; in experiment [2] it was 3.08 z-score; with GST-Co-NF-kB, 4.78 z-score; with GST-Dm-Relish, 1.11 z-score; with GST-Aq-NF-kB it was 2.32 z-score. In the experiment with GST-Hu-p50, this sequence returned a binding signal of 1.81 z-score.

For “CCGATTAACATCAGGGGAGGTTATGATGTTAATCGGGTCTTGATTCGCTTGACGCTGCTG”, the binding signal in the experiment with GST-Ap-NF-kB RHD is 4.62 z-score; in experiment [1], 3.22 z-score; in experiment [2], 4.77 z-score; with GST-Co-NF-kB it was 4.52 z-score; with GST-Dm-Relish, 1.82 z-score; with GST-Aq-NF-kB, 3.84 z-score. In the experiment with GST-Hu-p50, this sequence yielded a binding signal of 3.74 z-score.

For the sequence “CCGATTAACATCAGGGGAAACGATGATGTTAATCGGGTCTTGATTCGCTTGACGCTGCTG”, the binding signal in the experiment with GST-Ap-NF-kB RHD was 4.89 z-score; in experiment [1], 6.2 z-score; in experiment [2], 8.83 z-score; with GST-Co-NF-kB, 6.65 z-score; with GST-Dm-Relish it was 1.87 z-score; with GST-Aq-NF-kB, 3.92 z-score. In the experiment with GST-Hu-p50, the binding signal is 4.62 z-score.

Consider “CCGATTAACATCAAAATTTCCCCTGATGTTAATCGGGTCTTGATTCGCTTGACGCTGCTG”, for which the binding signal with GST-Ap-NF-kB RHD came out at 10.2 z-score; in experiment [1], 11.6 z-score; in experiment [2], 14.6 z-score; with GST-Co-NF-kB, 10.6 z-score; with GST-Dm-Relish it was 8.41 z-score; with GST-Aq-NF-kB, 8.46 z-score. Further, in the experiment with GST-Hu-p50, the binding signal is 7.8 z-score.

As to “CCGATTAACATCACAGATTCCCCTGATGTTAATCGGGTCTTGATTCGCTTGACGCTGCTG”, the binding signal was 7.65 z-score with GST-Ap-NF-kB RHD; 9.02 z-score in experiment [1]; 10.7 z-score in experiment [2]; 7.14 z-score in the experiment with GST-Co-NF-kB; 6.17 z-score with GST-Dm-Relish; 5.96 z-score with GST-Aq-NF-kB. In the experiment with GST-Hu-p50, this sequence came in with a binding signal of 6.28 z-score.

With “CCGATTAACATCAGGGATTCCCCTGATGTTAATCGGGTCTTGATTCGCTTGACGCTGCTG”, the binding signal with GST-Ap-NF-kB RHD came out at 13.9 z-score; in experiment [1] it was 13.2 z-score; in experiment [2], 15.4 z-score; in the experiment with GST-Co-NF-kB it was 6.68 z-score; with GST-Dm-Relish, 11.2 z-score; with GST-Aq-NF-kB, 11.5 z-score. In the experiment with GST-Hu-p50, this sequence had a binding signal of 8.74 z-score.

Take “CCGATTAACATCAAAAAACTCCCTGATGTTAATCGGGTCTTGATTCGCTTGACGCTGCTG”: the binding signal turned out to be 6.44 z-score in the experiment with GST-Ap-NF-kB RHD; 8.22 z-score in experiment [1]; 8.11 z-score in experiment [2]; 3.38 z-score with GST-Co-NF-kB; 7.13 z-score with GST-Dm-Relish; 7.46 z-score in the experiment with GST-Aq-NF-kB. This sequence displayed a binding signal with GST-Hu-p50 of 5.69 z-score.

“CCGATTAACATCAGGGGAAAGACTGATGTTAATCGGGTCTTGATTCGCTTGACGCTGCTG”: the binding signal was determined as 4.98 z-score with GST-Ap-NF-kB RHD; 6.57 z-score in experiment [1]; 7.06 z-score in experiment [2]; 4.97 z-score in the experiment with GST-Co-NF-kB; 6.16 z-score in the experiment with GST-Dm-Relish; 5.51 z-score with GST-Aq-NF-kB. Further, the binding signal with GST-Hu-p50 worked out at 4.9 z-score.

“CCGATTAACATCAGGGGTTCCCATGATGTTAATCGGGTCTTGATTCGCTTGACGCTGCTG”: the binding signal in the experiment with GST-Ap-NF-kB RHD stood at 4.04 z-score; in experiment [1], 2.36 z-score; in experiment [2], 1.37 z-score; in the experiment with GST-Co-NF-kB, 1.64 z-score; with GST-Dm-Relish, 10 z-score; with GST-Aq-NF-kB, 4.49 z-score. For the same sequence, the binding signal with GST-Hu-p50 was 2.64 z-score.
